For six compounds, outcome and AC50 results are on record in PubChem BioAssay (EPA / NIEHS).

The source made the active and inactive calls. Rule for the calls: active = hit-call score of the fitted dose curve at least 0.9, where 1 is the maximum; inactive = score below 0.9.

Assay [1] is described as follows: APR_HepG2_NuclearSize_24hr: Apredica 24-hour HepG2 Assay for Nuclear Size (AID 2282907). Conditions: high-content imaging, actives raise or lower the signal. The gist of the method:
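Nuclear size is measured by fluorescence high-content imaging of Hoechst-labelled HepG2 nuclei after 24 hr of treatment (0.39–200 uM, 0.5% DMSO). Cells are fixed in 3.7% formaldehyde before staining, and DMSO serves as the baseline for bidirectional curve fitting.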

Assay [2] is described as follows: APR_HepG2_CellLoss_24hr: Apredica 24-hour HepG2 Assay for Cell Loss (AID 2282908).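 For AC50: fit in both directions so a hit may be cell loss or gain.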 The settings on record: high-content imaging. The gist of the method: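 Nuclear count serves as the viability measure: treated cells are fixed, permeabilized and labelled with Hoechst 33342, and six images per well are analysed to identify valid nuclei. Doses span 0.39–200 uM, and activity in either direction is scored against DMSO.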

The nature of assay [3]: APR_HepG2_MicrotubuleCSK_24hr: Apredica 24-hour HepG2 Assay for Microtubule CSK Stabilty (AID 2282909). The settings on record: HepG2 microtubule cytoskeleton imaging, actives raise or lower the signal. In outline:
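Compounds were applied to HepG2 cells for 24 hours across 0.39–200 uM in duplicate, with final DMSO at 0.5% v/v. Fixed, permeabilized cells were labeled for alpha-tubulin and nuclei, and tubulin fluorescence was quantified by imaging, fitted bidirectionally against DMSO.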

Assay [4] can be described thus: APR_HepG2_MitoticArrest_24hr: Apredica 24-hour HepG2 Assay for Mitotic Arrest (AID 2282910). Conditions: high-content imaging, actives raise or lower the signal. In outline:
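HepG2, 24 hr dosing, 0.39–200 uM, 0.5% DMSO final. Formaldehyde-fixed, Triton-permeabilised, anti-phospho-histone H3 plus Hoechst. ArrayScan imaging at 20x; bidirectional fit vs DMSO baseline.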

Assay [5] is described as follows: APR_HepG2_MitoMembPot_24hr: Apredica 24-hour HepG2 Assay for Mitochondrial Membrane Potential (AID 2282911). Conditions: imaging, actives raise or lower the signal. The gist of the method: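 HepG2 human liver cells were exposed 24 hr to compounds at 0.39–200 uM (final DMSO 0.5% v/v) in duplicate. MitoTracker Red CMXRos (250 nM, 30 min) was loaded before formaldehyde fixation; fluorescence was imaged by ArrayScan HCS and fitted bidirectionally versus DMSO.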

A short description of assay [6]: APR_HepG2_MitoMass_24hr: Apredica 24-hour HepG2 Assay for Mitochondrial Mass (AID 2282912). Conditions: high-content imaging, actives raise or lower the signal. The gist of the method: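 After 24 hr of treatment at 0.39 to 200 uM, HepG2 cells take up 250 nM MitoTracker Red CMXRos for 30 min and are then fixed with 3.7% formaldehyde. Per-well images are quantified, and any change in either direction is scored against solvent.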

Assay [7] is described as follows: APR_HepG2_p53Act_24hr: Apredica 24-hour HepG2 Assay for p53 Activation (AID 2282913).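 Note: p53 protein immunofluorescence averaged per cell in HepG2 with Hoechst nuclei.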 The settings on record: high-content imaging, actives raise or lower the signal. The gist of the method:
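HepG2 cells exposed 24 hr to compounds at 0.39–200 uM (10 concentrations, duplicate), final DMSO 0.5% v/v. After formaldehyde fixation and Triton permeabilization, p53 was immunolabeled (sheep anti-p53, Cy5 secondary) with Hoechst 33342 nuclear counterstain, then imaged by high-content fluorescence microscopy.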

Assay [8] is described as follows: APR_HepG2_CellCycleArrest_72hr: Apredica 72-hour HepG2 Assay for Cell Cycle Arrest (AID 2282914). Conditions: high-content imaging, actives raise or lower the signal. The gist of the method:
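HepG2 cells were exposed to compounds at 0.39–200 uM (0.5% v/v DMSO final, duplicates) for 72 hr, fixed in 3.7% formaldehyde, permeabilized and stained with Hoechst 33342. Nuclear DNA content was quantified by high-content imaging; gain or loss of signal was fitted bidirectionally against DMSO.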

Assay [9] can be described thus: APR_HepG2_CellLoss_72hr: Apredica 72-hour HepG2 Assay for Cell Loss (AID 2282915). Conditions: high-content imaging. The gist of the method:
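HepG2 cells exposed 72 h to compound at 0.39–200 uM (10 concentrations, duplicate) in 0.5% DMSO. Fixed with 3.7% formaldehyde and Hoechst 33342-stained. Imaged at 20x; nuclear count gives cell number, fitted bidirectionally versus DMSO.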

A short description of assay [10]: APR_HepG2_P-H2AX_72hr: Apredica 72-hour HepG2 Assay for H2AX Phosphorylation (AID 2282916).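 Note: phospho-histone H2A.x immunostain intensity per cell marking DNA damage.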 Conditions: imaging, actives raise or lower the signal. In outline: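 Human hepatoma HepG2 cells are dosed across ten concentrations (0.39 to 200 uM, 0.5% v/v DMSO) and incubated 72 hr. Phospho-histone H2A.x is then detected by antibody staining alongside c-Jun and Hoechst, and quantified by automated fluorescence imaging.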

Assay [11] in a line: APR_HepG2_MitoMembPot_72hr: Apredica 72-hour HepG2 Assay for Mitochondrial Membrane Potential (AID 2282917). Conditions: imaging, actives raise or lower the signal. The gist of the method:
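HepG2 cells dosed 72 hr with compound at 0.39–200 uM in duplicate, 0.5% v/v DMSO final. Mitochondria stained with 250 nM MitoTracker Red CMXRos for 30 min before formaldehyde fixation, imaged by high-content fluorescence; bidirectional fit versus DMSO.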

Assay [12] in a line: APR_HepG2_MitoticArrest_72hr: Apredica 72-hour HepG2 Assay for Mitotic Arrest (AID 2282918). The settings on record: high-content imaging, actives raise or lower the signal. In outline:
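HepG2 cells were exposed for 72 hr to compound at 0.39–200 uM (10 concentrations, duplicate) in 0.5% v/v DMSO, fixed in 3.7% formaldehyde, immunostained for phospho-histone H3 with Hoechst 33342 and imaged by high-content fluorescence; bidirectional fits versus DMSO.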

Assay [13] is described as follows: APR_HepG2_MicrotubuleCSK_72hr: Apredica 72-hour HepG2 Assay for Microtubule CSK Stabilty (AID 2282919). The settings on record: HepG2 microtubule cytoskeleton, high-content imaging, actives raise or lower the signal. In outline: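 HepG2, 72 hr cmpd exposure, 0.39–200 uM (10 pts, duplicate), 0.5% DMSO. 3.7% formaldehyde fix, 0.5% Triton perm, anti-alpha-tubulin/Cy5 plus Hoechst. HCS fluorescence intensity; bidirectional fit vs DMSO baseline; taxol as positive control.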

A short description of assay [14]: APR_HepG2_P-H2AX_24hr: Apredica 24-hour HepG2 Assay for H2AX Phosphorylation (AID 2282920). Conditions: high-content imaging, actives raise or lower the signal. In outline: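 HepG2 human liver cells were exposed for 24 hr to compounds at 0.39–200 uM in duplicate, with 0.5% v/v DMSO final. Fixed cells were immunostained for phospho-histone H2A.x plus Hoechst 33342, imaged by HCS fluorescence, and fitted bidirectionally against DMSO.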

Assay [15] in a line: APR_HepG2_StressKinase_72hr: Apredica 72-hour HepG2 Assay for Stress Kinase (AID 2282921). The settings on record: HepG2 stress kinase (phospho-c-Jun) imaging, actives raise or lower the signal. The gist of the method:
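After a 72 h compound treatment spanning 0.39 to 200 uM, formaldehyde-fixed cells are labelled for phosphorylated c-Jun and nuclei, imaged by automated fluorescence microscopy, and activity is fitted in both directions relative to DMSO controls.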

Assay [16] can be described thus: APR_HepG2_StressKinase_24hr: Apredica 24-hour HepG2 Assay for Stress Kinase (AID 2282922). Conditions: HepG2 stress kinase (phospho-c-Jun) imaging, actives raise or lower the signal. The gist of the method:
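Read-out: phospho-c-Jun immunofluorescence (Cy3 secondary) quantified by high-content imaging at 20x, nuclei defined by Hoechst 33342. Human HepG2 liver cells dosed 24 hr, 0.39–200 uM, DMSO 0.5% v/v; gain or loss of signal fitted relative to DMSO.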

Assay [17] is described as follows: APR_HepG2_MitoMass_72hr: Apredica 72-hour HepG2 Assay for Mitochondrial Mass (AID 2282924).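 Note: MitoTracker Red CMXRos stain intensity per cell imaged as mitochondrial mass.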 The settings on record: high-content imaging, actives raise or lower the signal. In outline:
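Read-out: MitoTracker Red fluorescence intensity from automated imaging (20x, six fields per well) in human HepG2 liver cells. Dosing ran 72 hr, 0.39–200 uM, 0.5% DMSO; bidirectional curve fitting versus DMSO baseline.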

Assay [18] in a line: APR_HepG2_NuclearSize_72hr: Apredica 72-hour HepG2 Assay for Nuclear Size (AID 2282925). Conditions: high-content imaging, actives raise or lower the signal. The gist of the method: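 Read-out: nuclear diameter from Hoechst 33342 images (ArrayScan, 20x, six fields/well), via cell-cycle image analysis. HepG2 were dosed 0.39–200 uM for 72 hr in 0.5% DMSO. Bidirectional fit relative to DMSO.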

A short description of assay [19]: APR_HepG2_p53Act_72hr: Apredica 72-hour HepG2 Assay for p53 Activation (AID 2282923).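 Note: average cellular p53 protein immunofluorescence intensity in HepG2 cells.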 Conditions: high-content imaging, actives raise or lower the signal. The gist of the method:
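Imaging-based endpoint: after 72 hr compound exposure (up to 200 uM, 0.5% DMSO), fixed and permeabilized monolayers were labelled with anti-p53 antibody and imaged; signal change in either direction was fitted relative to DMSO controls.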

Assay [20] is described as follows: ATG_CRE_CIS: Attagene CIS-FACTORIAL HepG2 Assay for human cAMP Responsive Element (CRE) binding protein 3 (AID 2282926). Conditions: HepG2 CRE cis-reporter, Attagene multiplexed mRNA; actives raise or lower the signal. In outline: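 Capillary electrophoresis of 6-FAM-labelled, HpaI-digested PCR products quantified reporter transcripts. These came from HepG2 transiently transfected with cis-element reporters and exposed to test chemicals for 24 hours, with DMSO defining baseline activity.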

Regarding `Cc1nn(C)c(Oc2ccccc2)c1C=NOCc1ccc(C(=O)OC(C)(C)C)cc1`, the compound was called inactive in assay [1], in assay [3], in [4], in assay [5], in assay [6] and in assay [7]. Moreover, the outcome in assay [10], in [11], in assay [14], in [15], in assay [16] and in assay [17] was inactive. In addition, in assay [18], the call was inactive. For the same compound, the AC50 in [2] was 6.62 µM (active); in [8] it was 19.8 µM (active); in assay [9], 19.8 µM (active); in assay [12] it was 40.3 µM (active); in [13], 21.2 µM (active).

Regarding `CCCN(CCC)c1c([N+](=O)[O-])cc(C(F)(F)F)c(N)c1[N+](=O)[O-]`, the compound was classed as inactive in assay [1], in [2], in [3], in assay [4], in assay [6] and in assay [7]. Besides, the call in [8], in assay [10], in [11], in [12], in [14] and in assay [15] was inactive. The compound was classed as inactive in assay [16], in assay [19], in [17], in assay [18] and in assay [20]. The AC50 is 32.1 µM (active) in [5], 33 µM (active) in assay [9] and 51.2 µM (active) in [13].

In the case of `CCCCCCC(C)OC(=O)COc1nc(F)c(Cl)c(N)c1Cl` (stereo unspecified), the compound was called inactive in assay [1], in assay [2], in [4], in [5], in [6] and in assay [7]. The result in [8], in assay [9], in assay [10], in [11], in assay [12] and in [14] was inactive. The compound was called inactive in assay [15], in [16], in assay [17] and in [18]. For the same compound, the AC50 was 116 µM (active) in assay [3] and 106 µM (active) in assay [13].

With `COCCO`, the compound was classed as inactive in assay [1], in assay [2], in [3], in [4], in [5] and in assay [6]. For the same compound, the result in assay [7], in assay [8], in [9], in assay [10], in assay [11] and in assay [12] was inactive. For the same compound, the result in assay [13], in assay [14], in assay [15], in assay [16], in assay [17] and in assay [18] was inactive.

For the compound `CCOC(=O)C(C)Oc1ccc(Oc2cnc3cc(Cl)ccc3n2)cc1` (stereo unspecified), the compound was classed as inactive in assay [1], in assay [3], in assay [4], in [5], in assay [6] and in assay [8]. Further, the call in assay [10], in assay [12], in assay [14], in assay [15], in assay [16] and in assay [17] was inactive. The outcome in assay [18] and in assay [20] was inactive. In addition, the AC50 was 58.5 µM (active) in assay [2], 80.6 µM (active) in assay [9], 13.6 µM (active) in assay [11] and 95.1 µM (active) in [13].

As for `CC1(C)C(C=C(Cl)Cl)C1C(=O)OCc1cccc(Oc2ccccc2)c1` (stereo unspecified), the compound was called inactive in assay [1], in assay [2], in assay [3], in assay [4], in assay [6] and in [7]. Also, the compound was classed as inactive in [10], in assay [11], in assay [12], in assay [14], in [15] and in assay [16]. For the same compound, the result in assay [17], in [18] and in assay [20] was inactive. Moreover, the AC50 in [5] was 100 µM (active); in assay [8] it was 101 µM (active); in [9], 62.3 µM (active); in assay [13], 100 µM (active).
